Data taken from PubChem BioAssay (NCI).
The panel holds about 83,000 compounds, 20% with a hit somewhere; the sample as a whole holds those more often.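 Step 1: grow cells in 96-well plates. Step 2: add test compound at a single concentration. Step 3: incubate 48 h. Step 4: record percent growth.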 A number with no mark means an inactive call. Active and inactive are the calls of the source.

These molecules were tested on MDA-MB-468 breast (assay: NCI-60 one-dose screen, 48 h (100 = growth as untreated, 0 = no growth, -100 = all killed)). Settings: 10 µM unless noted.
Experimental: Growth inhibition of the MDA-MB-468 human Breast tumor cell line is measured as a screen for anti-cancer activity. Cells are grown in 96 well plates and exposed to the test compound for 48 hours. Compounds are tested at a single concentration, which is 10^-5 M for most compounds. The reported endpoint is percent growth (GI% or GIPRCNT), where numbers from 0 - 100% represent growth inhibition, and numbers from -100% - 0 represent cell death. For example, a value of 40 represents 60% growth inhibition. A value of 0 means no net growth occurred over the course of the experiment. A value of -40 indicates 40% of cells at the beginning of the experiment died by the end of the experiment. A value of -100 means all cells are dead at the end of the experiment.
NCI-60 Human Tumor Cell Lines Screen was performed using the standard one-dose NCI protocol, which is described in more detail at https://dtp.cancer.gov/discovery_development/nci-60/default.htm.
Compounds with GIPRCNT values below 10 were considered active. Activity score was based on GIPRCNT using the following formula: […]
Score is 0 for GIPRCNT values of 100 or above, 50 for GIPRCNT values of 0, and 100 for GIPRCNT values of -100.

| Structure (SMILES) | growth |
| --- | --- |
| N#C/C(=C\c1cccc(C#N)c1)c1ccccc1 | 106% |
| Cc1cc(N2CCCC2)nc(NCc2cc(Nc3ccnc4cc(Cl)ccc34)ccc2F)n1 | -58.7% (active) |
| CN(C)CCC(=O)c1ccc([N+](=O)[O-])cc1 | 86.5% |
| Cc1cc(O)c(C2=NN(c3ccc(S(N)(=O)=O)cc3)C(c3ccccc3Cl)C2)cc1Cl (stereo not given) | 28.9% |
| C=C(C)[C@@H]1CC[C@]2(COCCCNCCC#N)CC[C@]3(C)[C@H](CC[C@@H]4[C@@]5(C)CC[C@H](OCCCNCCC#N)C(C)(C)[C@@H]5CC[C@]43C)[C@@H]12 | 8.32% (active) |
| O=c1c2ccccc2cc2n1CCN=C2c1ccccc1 | 98.4% |
| COc1cccc(NC(=O)c2sc3nc4c(cc3c2N)CN(Cc2ccccc2)CC4)c1 | 64.4% |
| CS(=O)(=O)Nc1cc(-c2ccc3ncc(C#N)c(NCc4cccc(F)c4)c3c2)cnc1Cl | -37.9% (active) |
| CCCCNC(=O)Oc1ccc(/C(=C(/C)Cc2ccc(OC)cc2)c2ccc(OCCN3CCCCCC3)cc2)cc1 | 69.2% |
| O=C1/C(=C/c2ccc(Cl)c(Cl)c2)CN(C(=O)C(Cl)Cl)C/C1=C\c1ccc(Cl)c(Cl)c1 | -52.5% (active) |
| C/C(=C(\c1ccc(OCCN2CCCCCC2)cc1)c1ccc(OC(=O)c2ccccc2)cc1)c1ccc(Cl)cc1 | 45.5% |
| COc1ccc2c(c1)sc1nc(-c3ccccc3)c(-c3ccc(O)c(OC)c3)n12 | 107% |
| COc1cc(NS(=O)(=O)C(C)C)cc(-c2cc(-c3ccc(N4CCNCC4)cc3)cnc2N)c1 | 92.2% |
| COc1ccc(-c2nc(SCCC(C)C)nc(N/N=C\c3ccc(O)cc3)c2C#N)cc1 | 88.8% |
| C=C[C@@H]1C[C@@H]2Cc3cc(F)ccc3N1O2 | 116% |
| c1cncc(-c2csc(-c3c[nH]c4ccccc34)n2)c1 | 99.1% |
| CC(C)C[C@H](C(=O)N[C@@H](C)C(N)=O)N1CC=CCN(O)S1(=O)=O | 109% [5 µM] |
| CCCCOc1ccc(S(=O)(=O)N2CCN(c3nccc(N4CCOCC4)n3)CC2)cc1 | 6.94% (active) |
| O=C1Nc2ccccc2SC1C1SC(=S)N(Cc2ccccc2)C1=O (stereo not given) | 31.4% |
| CC(C)n1nc(C#Cc2cccc3cc(-c4cccc(C(F)(F)F)c4)ncc23)c2c(N)ncnc21 | 98.3% |

| Structure (SMILES) | growth |
| --- | --- |
| COc1ccc(-c2cc(-c3ccccc3)nc(SCCCCCCC(=O)NO)n2)cc1 | 64.1% |
| O=C(O)/C=C/c1ccc2c(c1)CCC2 | 104% |
| COC(=O)Nc1nc2ccc(C(=O)c3ccc(F)cc3)cc2[nH]1 | 25.9% |
| NS(=O)(=O)Oc1ccc(-c2ccc3sccc3c2)cc1 | 87.1% |
| CSCCCNC(=O)c1ccc2c(c1)/C(=C/c1[nH]c(C)cc1C)C(=O)N2 | 42.7% |
| COc1ccc2nc3c(n2c1)C(=O)C(=O)c1ccccc1-3 | -10.8% (active) |
| CCOC(=O)c1cnc2c(C)cc(C)cc2c1NCCCN(C)C | 16.5% |
| C/C(CC1(O)C(=O)Nc2ccccc21)=N\O (stereo not given) | 92% |
| Cn1cnc([N+](=O)[O-])c1Sc1nnc(-c2ccccc2)c(-c2ccccc2)n1 | 64.8% |
| COc1cc(NCC(O)CN(CC(C)C)CC(C)C)c2nc(C)ccc2c1 (stereo not given) | -6.94% (active) |
| Fc1ccc(-c2nnc(/C=C/c3cn(-c4ccccc4)nc3-c3ccccc3)o2)cc1 | 103% |
| COc1ccc2c(c1)c(-c1nc(-c3cn(C)c4ccncc34)cs1)cn2C | -28.4% (active) |
| CCn1cc(C(=O)O)c(=O)c2cc(F)c(N3CCN(CC(=O)Nc4ccc(/C(C)=N/OC)cc4)CC3)cc21 | 102% |
| C1=C2CCCC3=Cc4ccccc4OC23Oc2ccccc21 | 25.5% |
| C=C1CCC2C3(C)COC(c4ccc(OC)cc4Br)OC3CCC2(C)C1/C=C/C1=CCOC1=O (stereo not given) | 54.3% |
| O=C(CCl)N(c1ccccc1)c1ccccc1 | 104% |
| CN(C)C(=O)c1cc2cnc(Nc3ccc(-c4csc5c(=O)cc(N6CCNCC6)oc45)cc3)nc2n1C1CCCC1 | 19.6% |
| CCn1cc(C(=O)N/N=C/c2cccs2)c(=O)c2cc(F)c(N3CCNC(C)C3)c(F)c21 (stereo not given) | 55.1% |
| COC(=O)c1cc2cc(-c3ccc(OC)cc3)cnc2[nH]1 | 17.4% |
| C=C1CCC2C3(C)COC(c4ccccc4Br)OC3CCC2(C)C1C/C=C1/C(=O)OCC1OC(C)=O (stereo not given) | -34.3% (active) |
